# Assay results taken from paper PMC7862700, “An all-to-all approach to the identification of sequence-specific readers for epigenetic DNA modifications on cytosine”.
# Columns and labels:
# Assay in all cases: DAPPL (digital affinity profiling via proximity ligation, sequencing); 10 mM Tris-HCl pH 7.5, 50 mM NaCl, 1 mM DTT, 4% glycerol, room temperature, 30 min; GST-TFs on glutathione beads, 16-mer random dsDNA library, 0.1% formaldehyde crosslink after washing; high values mean tight binding
# FLI1 = molecular target: T1, FLI1 (Homo sapiens, UniProt Q01543 1-452); details: protein: recombinant; tags: N-terminal GST; dsDNA, one strand shown
# T1 sequence: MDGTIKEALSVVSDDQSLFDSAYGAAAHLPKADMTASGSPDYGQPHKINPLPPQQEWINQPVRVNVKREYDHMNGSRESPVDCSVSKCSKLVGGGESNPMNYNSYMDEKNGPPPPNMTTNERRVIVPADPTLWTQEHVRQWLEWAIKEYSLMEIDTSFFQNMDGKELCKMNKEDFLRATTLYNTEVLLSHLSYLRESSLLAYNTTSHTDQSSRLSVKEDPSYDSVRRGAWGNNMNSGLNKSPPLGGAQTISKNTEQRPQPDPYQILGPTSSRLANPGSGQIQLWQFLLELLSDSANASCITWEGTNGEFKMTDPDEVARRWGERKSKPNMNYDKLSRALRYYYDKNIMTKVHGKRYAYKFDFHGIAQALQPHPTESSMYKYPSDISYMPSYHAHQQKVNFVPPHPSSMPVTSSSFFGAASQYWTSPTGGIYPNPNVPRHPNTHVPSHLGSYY
# Procedure, shortened: (§1)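 Pools of DNA-barcoded human transcription factors, expressed in yeast as GST fusions on glutathione beads and combined with a tag-only sample, were incubated with 200 nmole of a 16-mer random double-stranded DNA library. Incubation took 30 min at room temperature in Tris/NaCl/DTT/glycerol buffer and was followed by washing, 0.1% formaldehyde crosslinking, proximity ligation (BsaI/T4 ligase, 1 h, 37 °C), PCR amplification and sequencing on an Illumina NextSeq500. Binding signal is the ratio of a hexamer's read frequency for a factor to its frequency for the tag-only sample.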
# ELK1 = molecular target: T2, ELK1 (Homo sapiens, UniProt P19419 1-428); details: protein: recombinant; tags: N-terminal GST; dsDNA, one strand shown
# T2 sequence: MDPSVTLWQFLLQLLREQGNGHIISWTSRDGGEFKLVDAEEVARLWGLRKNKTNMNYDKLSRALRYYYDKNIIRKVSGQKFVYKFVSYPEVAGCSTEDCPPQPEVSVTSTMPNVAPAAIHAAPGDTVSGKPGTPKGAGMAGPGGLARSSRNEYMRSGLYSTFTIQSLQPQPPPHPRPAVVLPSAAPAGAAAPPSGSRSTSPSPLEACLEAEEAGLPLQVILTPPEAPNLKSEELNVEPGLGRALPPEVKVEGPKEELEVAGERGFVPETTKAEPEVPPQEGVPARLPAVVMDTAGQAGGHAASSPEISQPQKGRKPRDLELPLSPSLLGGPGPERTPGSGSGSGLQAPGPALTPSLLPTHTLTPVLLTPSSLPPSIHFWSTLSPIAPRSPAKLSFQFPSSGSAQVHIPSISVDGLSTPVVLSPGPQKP
# Procedure, shortened: as §1
# GABPA = molecular target: T3, GABPA (Homo sapiens, UniProt Q06546 1-454); details: protein: recombinant; tags: N-terminal GST; dsDNA, one strand shown
# T3 sequence: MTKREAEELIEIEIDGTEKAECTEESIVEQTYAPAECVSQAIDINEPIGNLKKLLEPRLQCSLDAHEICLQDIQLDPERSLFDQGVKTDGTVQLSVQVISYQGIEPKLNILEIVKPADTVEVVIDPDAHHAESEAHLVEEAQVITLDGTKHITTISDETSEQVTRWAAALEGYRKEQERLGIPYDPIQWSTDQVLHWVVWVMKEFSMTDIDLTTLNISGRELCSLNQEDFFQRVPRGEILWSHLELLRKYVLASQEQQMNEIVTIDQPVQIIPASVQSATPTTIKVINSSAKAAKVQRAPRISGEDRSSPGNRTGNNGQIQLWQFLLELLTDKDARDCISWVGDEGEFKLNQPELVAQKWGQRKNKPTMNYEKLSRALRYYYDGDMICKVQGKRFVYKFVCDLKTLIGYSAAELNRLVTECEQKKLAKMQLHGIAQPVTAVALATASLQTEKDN
# Procedure, shortened: as §1
# ERG = molecular target: T4, ERG (Homo sapiens, UniProt P11308 1-479); details: protein: recombinant; tags: N-terminal GST; dsDNA, one strand shown
# T4 sequence: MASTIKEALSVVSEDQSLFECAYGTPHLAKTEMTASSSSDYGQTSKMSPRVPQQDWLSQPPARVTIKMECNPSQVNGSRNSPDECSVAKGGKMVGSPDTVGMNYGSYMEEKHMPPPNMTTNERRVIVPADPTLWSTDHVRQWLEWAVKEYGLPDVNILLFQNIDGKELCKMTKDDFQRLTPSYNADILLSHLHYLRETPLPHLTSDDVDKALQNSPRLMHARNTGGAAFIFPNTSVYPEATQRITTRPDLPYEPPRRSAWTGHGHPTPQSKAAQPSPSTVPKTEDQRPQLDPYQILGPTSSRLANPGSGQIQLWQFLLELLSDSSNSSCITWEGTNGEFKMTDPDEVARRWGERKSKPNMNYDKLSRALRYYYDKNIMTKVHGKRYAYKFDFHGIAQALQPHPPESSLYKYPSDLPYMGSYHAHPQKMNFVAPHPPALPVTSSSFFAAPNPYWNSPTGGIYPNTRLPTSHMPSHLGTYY
# Procedure, shortened: as §1
# ELF1 = ELF1 (Homo sapiens, UniProt P32519 1-619); details: protein: recombinant; tags: N-terminal GST; dsDNA, one strand shown
# Sequence of ELF1 (P32519 whole entry): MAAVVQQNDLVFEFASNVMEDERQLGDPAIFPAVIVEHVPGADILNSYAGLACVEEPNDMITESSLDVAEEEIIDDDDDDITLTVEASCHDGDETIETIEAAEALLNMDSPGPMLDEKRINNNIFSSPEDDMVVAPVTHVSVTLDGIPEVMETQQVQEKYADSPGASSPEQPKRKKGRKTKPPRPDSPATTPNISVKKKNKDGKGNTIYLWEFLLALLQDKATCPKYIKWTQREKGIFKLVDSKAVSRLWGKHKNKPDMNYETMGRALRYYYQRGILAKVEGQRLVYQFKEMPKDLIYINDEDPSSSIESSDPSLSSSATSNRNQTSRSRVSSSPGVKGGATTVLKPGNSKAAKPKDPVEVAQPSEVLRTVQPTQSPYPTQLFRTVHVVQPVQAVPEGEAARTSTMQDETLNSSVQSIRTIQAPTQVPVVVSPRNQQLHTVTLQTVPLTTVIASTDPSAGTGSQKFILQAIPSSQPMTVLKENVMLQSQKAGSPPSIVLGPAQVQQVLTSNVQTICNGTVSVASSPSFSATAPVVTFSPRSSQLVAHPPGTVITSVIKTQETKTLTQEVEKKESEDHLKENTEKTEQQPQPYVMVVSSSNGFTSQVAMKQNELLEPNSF
# Procedure, shortened: as §1
# EHF = molecular target: T5, EHF (Homo sapiens, UniProt Q9NZC4 1-300); details: protein: recombinant; tags: N-terminal GST; dsDNA, one strand shown
# T5 sequence: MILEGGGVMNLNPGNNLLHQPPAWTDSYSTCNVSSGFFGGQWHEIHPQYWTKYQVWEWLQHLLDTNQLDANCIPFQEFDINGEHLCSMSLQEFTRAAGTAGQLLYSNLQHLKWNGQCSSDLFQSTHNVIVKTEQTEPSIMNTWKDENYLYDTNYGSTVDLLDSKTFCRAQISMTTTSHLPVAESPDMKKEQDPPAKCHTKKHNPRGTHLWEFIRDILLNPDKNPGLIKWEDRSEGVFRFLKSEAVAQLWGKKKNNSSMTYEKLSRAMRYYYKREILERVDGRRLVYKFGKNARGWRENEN
# Procedure, shortened: as §1
# SPI1 = SPI1 (Homo sapiens, UniProt P17947 1-270); details: protein: recombinant; tags: N-terminal GST; dsDNA, one strand shown
# Procedure, shortened: as §1
# SPIB = SPIB (Homo sapiens, UniProt Q01892 1-262); details: protein: recombinant; tags: N-terminal GST; dsDNA, one strand shown
# Sequence of SPIB (Q01892 whole entry): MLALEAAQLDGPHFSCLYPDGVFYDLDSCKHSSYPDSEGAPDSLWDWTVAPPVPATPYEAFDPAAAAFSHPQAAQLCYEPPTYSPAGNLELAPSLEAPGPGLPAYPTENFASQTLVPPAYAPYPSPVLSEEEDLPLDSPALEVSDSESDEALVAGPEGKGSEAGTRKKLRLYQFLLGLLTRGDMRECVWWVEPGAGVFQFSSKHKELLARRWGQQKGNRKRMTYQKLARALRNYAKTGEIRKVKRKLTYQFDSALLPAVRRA
# Procedure, shortened: as §1
# ELK3 = molecular target: T6, ELK3 (Homo sapiens, UniProt P41970 1-407); details: protein: recombinant; tags: N-terminal GST; dsDNA, one strand shown
# T6 sequence: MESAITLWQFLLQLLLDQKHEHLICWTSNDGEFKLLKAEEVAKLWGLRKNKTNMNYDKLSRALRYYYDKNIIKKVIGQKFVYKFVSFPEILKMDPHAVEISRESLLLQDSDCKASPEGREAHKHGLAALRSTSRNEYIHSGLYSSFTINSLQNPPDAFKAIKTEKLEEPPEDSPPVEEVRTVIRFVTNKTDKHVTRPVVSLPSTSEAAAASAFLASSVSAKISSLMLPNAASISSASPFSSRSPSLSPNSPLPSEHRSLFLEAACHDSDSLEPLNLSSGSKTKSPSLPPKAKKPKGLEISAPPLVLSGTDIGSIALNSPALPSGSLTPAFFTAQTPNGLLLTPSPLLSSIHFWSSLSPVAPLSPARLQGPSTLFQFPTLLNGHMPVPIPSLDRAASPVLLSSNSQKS
# Procedure, shortened: as §1
# FEV = molecular target: T7, FEV (Homo sapiens, UniProt Q99581 1-238); details: protein: recombinant; tags: N-terminal GST; dsDNA, one strand shown
# T7 sequence: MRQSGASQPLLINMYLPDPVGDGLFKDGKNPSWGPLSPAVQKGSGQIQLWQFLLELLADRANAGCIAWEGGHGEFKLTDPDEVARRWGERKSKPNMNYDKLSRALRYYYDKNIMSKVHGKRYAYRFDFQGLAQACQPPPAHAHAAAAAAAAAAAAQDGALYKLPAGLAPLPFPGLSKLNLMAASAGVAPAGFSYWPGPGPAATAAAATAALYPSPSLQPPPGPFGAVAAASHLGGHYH
# Procedure, shortened: as §1
# ETV5 = ETV5 (Homo sapiens, UniProt P41161 1-510); details: protein: recombinant; tags: N-terminal GST; dsDNA, one strand shown
# Sequence of ETV5 (P41161 whole entry): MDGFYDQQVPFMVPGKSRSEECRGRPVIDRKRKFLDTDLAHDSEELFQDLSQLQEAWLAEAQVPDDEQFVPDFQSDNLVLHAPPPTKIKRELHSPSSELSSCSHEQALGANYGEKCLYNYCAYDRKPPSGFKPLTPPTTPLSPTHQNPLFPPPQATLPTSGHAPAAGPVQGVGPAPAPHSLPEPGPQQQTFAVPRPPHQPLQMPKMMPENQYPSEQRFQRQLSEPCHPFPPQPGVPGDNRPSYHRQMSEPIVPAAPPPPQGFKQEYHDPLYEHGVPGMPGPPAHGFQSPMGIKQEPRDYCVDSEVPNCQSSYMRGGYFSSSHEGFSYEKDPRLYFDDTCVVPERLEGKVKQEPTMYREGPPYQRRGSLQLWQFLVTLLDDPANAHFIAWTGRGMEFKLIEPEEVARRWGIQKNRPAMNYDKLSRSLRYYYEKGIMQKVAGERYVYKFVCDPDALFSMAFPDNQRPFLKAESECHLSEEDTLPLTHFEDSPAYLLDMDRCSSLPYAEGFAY
# Procedure, shortened: as §1
# HSF1 = HSF1 (Homo sapiens, UniProt Q00613 1-529); details: protein: recombinant; tags: N-terminal GST; chain copies: 3; dsDNA, one strand shown
# Sequence of HSF1 (Q00613 whole entry): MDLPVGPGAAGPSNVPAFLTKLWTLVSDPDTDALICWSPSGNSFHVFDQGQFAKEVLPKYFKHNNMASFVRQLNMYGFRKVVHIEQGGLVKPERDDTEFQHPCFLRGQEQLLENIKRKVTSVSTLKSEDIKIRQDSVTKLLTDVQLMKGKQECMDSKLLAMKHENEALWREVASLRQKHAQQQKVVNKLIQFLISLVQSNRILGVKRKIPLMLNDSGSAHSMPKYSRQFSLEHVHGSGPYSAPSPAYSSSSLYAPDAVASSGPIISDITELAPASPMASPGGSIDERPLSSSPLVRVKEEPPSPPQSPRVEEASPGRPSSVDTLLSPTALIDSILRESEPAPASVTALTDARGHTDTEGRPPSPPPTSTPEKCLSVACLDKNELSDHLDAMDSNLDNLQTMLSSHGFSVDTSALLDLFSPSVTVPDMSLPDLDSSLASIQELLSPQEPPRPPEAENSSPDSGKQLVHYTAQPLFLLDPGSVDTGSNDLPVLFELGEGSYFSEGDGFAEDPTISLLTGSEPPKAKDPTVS
# Procedure, shortened: as §1
# SPIC = molecular target: T8, SPIC (Homo sapiens, UniProt Q8N5J4 1-248); details: protein: recombinant; tags: N-terminal GST; dsDNA, one strand shown
# T8 sequence: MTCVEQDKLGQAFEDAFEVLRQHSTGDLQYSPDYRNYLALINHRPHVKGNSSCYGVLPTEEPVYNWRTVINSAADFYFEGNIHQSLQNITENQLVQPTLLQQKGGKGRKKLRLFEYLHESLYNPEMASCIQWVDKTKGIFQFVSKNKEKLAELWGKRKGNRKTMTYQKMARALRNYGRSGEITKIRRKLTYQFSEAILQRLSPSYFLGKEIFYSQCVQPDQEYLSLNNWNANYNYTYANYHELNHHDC
# Procedure, shortened: as §1
# ELF4 = ELF4 (Homo sapiens, UniProt Q99607 1-663); details: protein: recombinant; tags: N-terminal GST; dsDNA, one strand shown
# Sequence of ELF4 (Q99607 whole entry): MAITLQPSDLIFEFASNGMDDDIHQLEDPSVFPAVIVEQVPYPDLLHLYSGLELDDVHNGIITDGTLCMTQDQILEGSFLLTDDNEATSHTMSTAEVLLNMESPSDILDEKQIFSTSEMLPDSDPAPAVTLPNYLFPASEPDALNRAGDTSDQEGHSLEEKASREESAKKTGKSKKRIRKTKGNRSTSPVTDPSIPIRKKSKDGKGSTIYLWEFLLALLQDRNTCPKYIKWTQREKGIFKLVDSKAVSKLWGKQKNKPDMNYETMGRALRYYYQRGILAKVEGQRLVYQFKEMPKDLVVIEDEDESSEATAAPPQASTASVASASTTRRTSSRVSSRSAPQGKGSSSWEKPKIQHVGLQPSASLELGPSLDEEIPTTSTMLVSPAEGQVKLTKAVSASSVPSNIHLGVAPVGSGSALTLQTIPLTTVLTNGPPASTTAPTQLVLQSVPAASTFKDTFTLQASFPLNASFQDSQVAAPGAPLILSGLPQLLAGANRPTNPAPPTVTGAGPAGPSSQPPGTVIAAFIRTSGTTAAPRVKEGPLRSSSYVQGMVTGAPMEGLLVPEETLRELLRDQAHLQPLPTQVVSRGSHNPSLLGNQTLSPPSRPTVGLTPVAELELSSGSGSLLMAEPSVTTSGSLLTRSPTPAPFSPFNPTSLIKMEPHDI
# Procedure, shortened: as §1
# ELK4 = molecular target: T9, ELK4 (Homo sapiens, UniProt P28324-2 1-405); details: protein: recombinant; tags: N-terminal GST; dsDNA, one strand shown
# T9 sequence: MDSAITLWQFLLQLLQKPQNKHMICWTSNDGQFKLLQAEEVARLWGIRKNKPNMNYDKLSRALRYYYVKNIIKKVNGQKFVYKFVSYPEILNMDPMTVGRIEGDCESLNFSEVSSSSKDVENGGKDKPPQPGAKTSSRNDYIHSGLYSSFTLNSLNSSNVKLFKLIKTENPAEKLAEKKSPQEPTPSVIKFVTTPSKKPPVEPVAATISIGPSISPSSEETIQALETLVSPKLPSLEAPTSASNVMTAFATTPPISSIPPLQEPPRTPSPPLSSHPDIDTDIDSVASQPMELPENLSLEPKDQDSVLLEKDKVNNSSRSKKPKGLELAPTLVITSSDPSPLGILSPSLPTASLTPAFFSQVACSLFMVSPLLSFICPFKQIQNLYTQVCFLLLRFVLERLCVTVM
# Procedure, shortened: as §1
# ETV2 = molecular target: T10, ETV2 (Homo sapiens, UniProt O00321 1-342); details: protein: recombinant; tags: N-terminal GST; dsDNA, one strand shown
# T10 sequence: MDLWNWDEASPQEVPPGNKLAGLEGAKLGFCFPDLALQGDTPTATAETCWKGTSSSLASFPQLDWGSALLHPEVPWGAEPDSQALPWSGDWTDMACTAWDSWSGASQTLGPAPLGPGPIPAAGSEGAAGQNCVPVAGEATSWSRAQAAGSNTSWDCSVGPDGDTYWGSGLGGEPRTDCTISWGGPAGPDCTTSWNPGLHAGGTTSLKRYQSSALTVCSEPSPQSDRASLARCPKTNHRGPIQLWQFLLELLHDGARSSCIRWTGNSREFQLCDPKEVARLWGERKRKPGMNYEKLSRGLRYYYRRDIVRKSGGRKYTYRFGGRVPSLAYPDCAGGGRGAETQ
# Procedure, shortened: as §1
# ELF3 = molecular target: T11, ELF3 (Homo sapiens, UniProt P78545 1-371); details: protein: recombinant; tags: N-terminal GST; dsDNA, one strand shown
# T11 sequence: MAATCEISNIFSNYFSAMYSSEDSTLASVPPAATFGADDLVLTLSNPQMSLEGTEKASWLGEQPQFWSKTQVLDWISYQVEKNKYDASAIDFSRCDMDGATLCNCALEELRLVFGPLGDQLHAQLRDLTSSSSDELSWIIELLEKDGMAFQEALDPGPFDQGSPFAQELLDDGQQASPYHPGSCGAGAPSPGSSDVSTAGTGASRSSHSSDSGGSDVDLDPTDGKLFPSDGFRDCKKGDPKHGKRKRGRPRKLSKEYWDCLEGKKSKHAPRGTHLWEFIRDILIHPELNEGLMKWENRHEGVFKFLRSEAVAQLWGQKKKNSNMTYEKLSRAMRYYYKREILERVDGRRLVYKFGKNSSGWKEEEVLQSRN
# Procedure, shortened: as §1
# CRX = CRX (Homo sapiens, UniProt O43186 1-299); details: protein: recombinant; tags: N-terminal GST; dsDNA, one strand shown
# Sequence of CRX (O43186 whole entry): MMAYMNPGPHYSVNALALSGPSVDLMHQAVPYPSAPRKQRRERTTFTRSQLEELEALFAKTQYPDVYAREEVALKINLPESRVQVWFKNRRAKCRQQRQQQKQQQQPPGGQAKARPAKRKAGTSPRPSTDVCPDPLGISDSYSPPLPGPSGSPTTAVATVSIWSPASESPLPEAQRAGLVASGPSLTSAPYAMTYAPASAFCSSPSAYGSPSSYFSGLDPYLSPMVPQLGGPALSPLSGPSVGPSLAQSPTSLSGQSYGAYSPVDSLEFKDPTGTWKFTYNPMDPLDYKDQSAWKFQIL
# Procedure, shortened: as §1
# ETV1 = ETV1 (Homo sapiens, UniProt P50549 1-477); details: protein: recombinant; tags: N-terminal GST; dsDNA, one strand shown
# Sequence of ETV1 (P50549 whole entry): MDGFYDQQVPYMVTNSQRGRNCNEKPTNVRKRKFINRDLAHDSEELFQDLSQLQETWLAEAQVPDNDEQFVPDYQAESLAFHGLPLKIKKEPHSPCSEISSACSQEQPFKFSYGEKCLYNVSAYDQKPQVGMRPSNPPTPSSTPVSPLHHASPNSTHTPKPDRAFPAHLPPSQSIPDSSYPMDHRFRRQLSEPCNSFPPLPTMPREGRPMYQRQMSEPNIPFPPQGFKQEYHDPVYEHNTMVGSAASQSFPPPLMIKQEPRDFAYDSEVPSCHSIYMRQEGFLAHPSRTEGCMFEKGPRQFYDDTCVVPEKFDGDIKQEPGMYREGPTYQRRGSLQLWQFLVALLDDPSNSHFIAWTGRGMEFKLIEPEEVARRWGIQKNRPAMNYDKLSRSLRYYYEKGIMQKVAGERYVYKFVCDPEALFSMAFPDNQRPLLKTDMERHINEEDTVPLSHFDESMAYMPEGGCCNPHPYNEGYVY
# Procedure, shortened: as §1
sequence,measurement,setting,value
GAACAA,binding signal,FLI1,"1.17 fold enrichment (6-mer frequency, TF over GST control)"
same,binding signal,ELK1,"1.13 fold enrichment (6-mer frequency, TF over GST control)"
same,binding signal,GABPA,"1.16 fold enrichment (6-mer frequency, TF over GST control)"
same,binding signal,ERG,"1.14 fold enrichment (6-mer frequency, TF over GST control)"
same,binding signal,ELF1,"1.22 fold enrichment (6-mer frequency, TF over GST control)"
same,binding signal,EHF,"1.22 fold enrichment (6-mer frequency, TF over GST control)"
same,binding signal,SPI1,"1.15 fold enrichment (6-mer frequency, TF over GST control)"
same,binding signal,SPIB,"1.24 fold enrichment (6-mer frequency, TF over GST control)"
same,binding signal,ELK3,"1.2 fold enrichment (6-mer frequency, TF over GST control)"
same,binding signal,FEV,"1.11 fold enrichment (6-mer frequency, TF over GST control)"
same,binding signal,ETV5,"1.18 fold enrichment (6-mer frequency, TF over GST control)"
same,binding signal,HSF1,"1.5 fold enrichment (6-mer frequency, TF over GST control)"
same,binding signal,SPIC,"1.23 fold enrichment (6-mer frequency, TF over GST control)"
same,binding signal,ELF4,"1.2 fold enrichment (6-mer frequency, TF over GST control)"
same,binding signal,ELK4,"1.16 fold enrichment (6-mer frequency, TF over GST control)"
same,binding signal,ETV2,"1.28 fold enrichment (6-mer frequency, TF over GST control)"
same,binding signal,ELF3,"1.22 fold enrichment (6-mer frequency, TF over GST control)"
same,binding signal,CRX,"1.06 fold enrichment (6-mer frequency, TF over GST control)"
same,binding signal,ETV1,"1.21 fold enrichment (6-mer frequency, TF over GST control)"
